SMILES strings stand for the structures.

The test has as its target AMP-activated protein kinase, AMPK (Homo sapiens) (UniProt P54646+O43741+P54619+Q9UGJ0+Q9Y478+Q13131+Q9UGI9). The test is described as follows: AMP-dependent Kinase enzyme assay. An in vitro enzyme assay that detects ADP turnover that is directly proportional to AMPK activity. This uses naive AMPK that is activated during the assay with MK-8722. Format: functional. Also noted: scale not given: direction of the effect not stated beside the values. The following applies: 30 µM.
On to `CC(C)N(C)S(=O)(=O)c1ccc2c(c1)CCN(C(=O)c1cccnn1)C2`, for which the Percent Effect was -25.3%.
In the case of `CNc1ncc(C(=O)N2CCCC(CO)(CCCOC)C2)cn1` (centres undefined) it was 5.91%; in that of `COc1ccsc1C(=O)NC1CCN(c2cccc(F)c2)CC1`, -1.16%.
For `COCCC1(C(=O)O)CCN(c2cc(C)c3ccccc3n2)CC1` the value was 3.32%; for `CCCN1CCC(NCc2cccc(CN3CCOC(C)C3)c2)CC1` (centres undefined), -4.13%.
For `N#Cc1cc(S(N)(=O)=O)ccc1N1CCc2c(Cl)cccc2C1` the value was 17.4%; for `CS(=O)(=O)NC1CCN(Cc2coc(-c3ccc(Cl)cc3)n2)CC1`, 1.23%.
Turning to `Cc1ccccc1Oc1ncccc1CNC(=O)Cn1cccnc1=O`, the Percent Effect was -5.58%.
For `CCC(C)Oc1ccc(CNCCc2c[nH]cn2)cc1Cl` (centres undefined) the value was -17.6%; for `Cc1cc(C2CCCN(Cc3nnc(Cc4ccccc4)o3)C2)n[nH]1` (centres undefined), 18%; for `O=C(Cc1ccc(Cl)cc1)N[C@@H]1CCC[C@@H](O)[C@@H]1O`, 22.5%.
In the case of `NC(=O)CC1CCCN(c2cncc(SCc3ccccc3)n2)C1` (centres undefined) it was 25.3%; in that of `CN1CCOC(CNCC(=O)NCCc2ccc(F)cc2)C1` (centres undefined), 4.27%; in that of `CC(C)(CNC(=O)c1ccco1)NC(=O)OC(C)(C)C`, -6.6%.
For `COc1ccccc1OC(C)CNC(=O)c1cnc[nH]1` (centres undefined) the value was 0.827%; for `COCC1CCN(C(C(=O)O)c2c(F)cccc2OC(C)C)CC1` (centres undefined), 5.46%; for `CC(=O)N1CCc2nc(N(C)C)nc(NCCc3ccccc3)c2CC1`, 3.82%.
With `CCc1nnc2n1CCN(c1nc(C)cc(N(C)C)n1)C2`, the Percent Effect was -7.79%.
In the case of `CCc1cc(CN2CCCCC2c2ccc(F)cc2)on1` (centres undefined) it was 2.23%.
`CC(NCc1nnc2n1CCCC2)c1nc(-c2cccs2)no1` (centres undefined): the Percent Effect is -0.613%.
For `CN(C)CCNC(=O)CCC1CCN(C(=O)c2ccc(Cl)cc2O)CC1` the value was 9.06%.
For `O=C(c1cc(C2CC2)nc2onc(-c3ccccc3)c12)N1CC(O)C1` the value was 2.65%; for `CC(=O)c1cccc(OC(C)C(=O)Nc2cnn(CCN(C)C)c2)c1` (centres undefined), -0.8%.
For `CC(C)N(Cc1ccccn1)C(=O)CCOc1cccc(F)c1` the value was -0.803%; for `O=C(c1cc(C2CC2)n[nH]1)N1C[C@H]2CC[C@](O)(c3ccccc3F)[C@H]2C1`, 16%; for `COc1cc(C)c(S(=O)(=O)CC(=O)N(C)C(C)C)cc1OC`, 5.04%.
In the case of `Cc1nncn1CCN1C(=O)CC2(CCCC2)CC1=O`, the Percent Effect came out at 9.66%.
In the case of `O=C1NCCCC12CCN(Cc1ccc(-c3ccccc3)s1)C2` (centres undefined) it was 6.83%; in that of `O=C(Cc1ccc2c(c1)CCC2)NC1CCN(Cc2ccccc2)CC1`, -0.352%.
For the molecule `CCN(Cc1cccc2c1OCCO2)C(=O)NC(C)(C)C`, the Percent Effect is -7.11%.
In the case of `COCCNC(=O)N1CCN(c2cc(F)ccc2F)CC1` it was 7.95%; in that of `CC(C)C(C)NC(=O)Nc1cccc(OCC#N)c1` (centres undefined), -3.11%; in that of `O=C(CCC1CCCN(C(=O)CCN2CCCCO2)C1)N1CCCC1` (centres undefined), -2.7%.
For `C[C@@H]1CN(S(=O)(=O)N2CCCCCC2)C[C@@]1(O)C1CCC1` the value was -7.79%; for `CSc1nccc(N2CCC3(CCCN(Cc4cccc(C)c4)C3)C2)n1` (centres undefined), 5.62%; for `Cc1nn(C)c(C)c1CCC(=O)NCC1(C(N)=O)CCOCC1`, 1.16%.
For `CN(C)c1cc2c(nn1)CCN(C(=O)c1ccc(-n3cccn3)nc1)C2` the value was 2.65%; for `CC(C)n1ccnc1CNC(=O)c1cccc(CCC(C)(C)O)c1`, 6.45%; for `COCCCN1CC2(CCN(C(=O)c3ccc(=O)n(C)c3)CC2)CC1=O`, 9.31%.
